Screening data (PubChem)
The list is not random: actives were taken first. Their share in the collection is about 5.7%.
MPTP inh: inhibitors of mitochondrial permeability transition pore. isolated mouse mitochondria, Ca2+ swelling absorbance, 30 min. inhibition, % at 10 µM. hit rate 1.4% among 360,000. AID 602449;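 active = inhibition of 50% or more, scaled per plate between neutral and stimulator controls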;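 also: 0% = DMSO wells given calcium and 100% = 1 mM EGTA wells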
rCAG RNA binder: r(CAG) repeat RNA binding; TO-PRO-1 dye displacement fluorescence; inhibition, % at 3 µM; hit rate 1.3% among 370,000;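 active = inhibition above the plate cutoff, the mean of all test compounds on that plate plus 3 SD, cut at about 35% in these data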;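 also: 0% = DMSO alone and 100% = 100 µM mitoxantrone as full dye displacement; higher means more dye released from RNA so lower well fluorescence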
NR3A LBD binder: modulators (binders) of human NR3A ligand-binding domain; Tm shift relative to glycine control, % at 25 µM; NR3A LBD differential scanning fluorimetry, Tm shift; 0% = protein alone, 100% = glycine-bound protein; hit rate 2.5% among 340,000;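 active = melting temperature shift of at least 10% of the positive control shift, at one fixed dose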
FAS TE block: inhibitors of human fatty acid synthase thioesterase domain | hit rate 0.67% among 360,000 | recombinant FAS-TE, OMFH fluorogenic substrate, fluorescence endpoint | inhibition, % at 15 µM | AID 602261;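 active = compounds whose normalised, plate-corrected inhibition of enzyme fluorescence in the single-dose primary screen is 50% or more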;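 also: 0% = DMSO with enzyme and 100% = substrate without enzyme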
Target sequence (P49327 whole entry, looked up, the tested form may be a part): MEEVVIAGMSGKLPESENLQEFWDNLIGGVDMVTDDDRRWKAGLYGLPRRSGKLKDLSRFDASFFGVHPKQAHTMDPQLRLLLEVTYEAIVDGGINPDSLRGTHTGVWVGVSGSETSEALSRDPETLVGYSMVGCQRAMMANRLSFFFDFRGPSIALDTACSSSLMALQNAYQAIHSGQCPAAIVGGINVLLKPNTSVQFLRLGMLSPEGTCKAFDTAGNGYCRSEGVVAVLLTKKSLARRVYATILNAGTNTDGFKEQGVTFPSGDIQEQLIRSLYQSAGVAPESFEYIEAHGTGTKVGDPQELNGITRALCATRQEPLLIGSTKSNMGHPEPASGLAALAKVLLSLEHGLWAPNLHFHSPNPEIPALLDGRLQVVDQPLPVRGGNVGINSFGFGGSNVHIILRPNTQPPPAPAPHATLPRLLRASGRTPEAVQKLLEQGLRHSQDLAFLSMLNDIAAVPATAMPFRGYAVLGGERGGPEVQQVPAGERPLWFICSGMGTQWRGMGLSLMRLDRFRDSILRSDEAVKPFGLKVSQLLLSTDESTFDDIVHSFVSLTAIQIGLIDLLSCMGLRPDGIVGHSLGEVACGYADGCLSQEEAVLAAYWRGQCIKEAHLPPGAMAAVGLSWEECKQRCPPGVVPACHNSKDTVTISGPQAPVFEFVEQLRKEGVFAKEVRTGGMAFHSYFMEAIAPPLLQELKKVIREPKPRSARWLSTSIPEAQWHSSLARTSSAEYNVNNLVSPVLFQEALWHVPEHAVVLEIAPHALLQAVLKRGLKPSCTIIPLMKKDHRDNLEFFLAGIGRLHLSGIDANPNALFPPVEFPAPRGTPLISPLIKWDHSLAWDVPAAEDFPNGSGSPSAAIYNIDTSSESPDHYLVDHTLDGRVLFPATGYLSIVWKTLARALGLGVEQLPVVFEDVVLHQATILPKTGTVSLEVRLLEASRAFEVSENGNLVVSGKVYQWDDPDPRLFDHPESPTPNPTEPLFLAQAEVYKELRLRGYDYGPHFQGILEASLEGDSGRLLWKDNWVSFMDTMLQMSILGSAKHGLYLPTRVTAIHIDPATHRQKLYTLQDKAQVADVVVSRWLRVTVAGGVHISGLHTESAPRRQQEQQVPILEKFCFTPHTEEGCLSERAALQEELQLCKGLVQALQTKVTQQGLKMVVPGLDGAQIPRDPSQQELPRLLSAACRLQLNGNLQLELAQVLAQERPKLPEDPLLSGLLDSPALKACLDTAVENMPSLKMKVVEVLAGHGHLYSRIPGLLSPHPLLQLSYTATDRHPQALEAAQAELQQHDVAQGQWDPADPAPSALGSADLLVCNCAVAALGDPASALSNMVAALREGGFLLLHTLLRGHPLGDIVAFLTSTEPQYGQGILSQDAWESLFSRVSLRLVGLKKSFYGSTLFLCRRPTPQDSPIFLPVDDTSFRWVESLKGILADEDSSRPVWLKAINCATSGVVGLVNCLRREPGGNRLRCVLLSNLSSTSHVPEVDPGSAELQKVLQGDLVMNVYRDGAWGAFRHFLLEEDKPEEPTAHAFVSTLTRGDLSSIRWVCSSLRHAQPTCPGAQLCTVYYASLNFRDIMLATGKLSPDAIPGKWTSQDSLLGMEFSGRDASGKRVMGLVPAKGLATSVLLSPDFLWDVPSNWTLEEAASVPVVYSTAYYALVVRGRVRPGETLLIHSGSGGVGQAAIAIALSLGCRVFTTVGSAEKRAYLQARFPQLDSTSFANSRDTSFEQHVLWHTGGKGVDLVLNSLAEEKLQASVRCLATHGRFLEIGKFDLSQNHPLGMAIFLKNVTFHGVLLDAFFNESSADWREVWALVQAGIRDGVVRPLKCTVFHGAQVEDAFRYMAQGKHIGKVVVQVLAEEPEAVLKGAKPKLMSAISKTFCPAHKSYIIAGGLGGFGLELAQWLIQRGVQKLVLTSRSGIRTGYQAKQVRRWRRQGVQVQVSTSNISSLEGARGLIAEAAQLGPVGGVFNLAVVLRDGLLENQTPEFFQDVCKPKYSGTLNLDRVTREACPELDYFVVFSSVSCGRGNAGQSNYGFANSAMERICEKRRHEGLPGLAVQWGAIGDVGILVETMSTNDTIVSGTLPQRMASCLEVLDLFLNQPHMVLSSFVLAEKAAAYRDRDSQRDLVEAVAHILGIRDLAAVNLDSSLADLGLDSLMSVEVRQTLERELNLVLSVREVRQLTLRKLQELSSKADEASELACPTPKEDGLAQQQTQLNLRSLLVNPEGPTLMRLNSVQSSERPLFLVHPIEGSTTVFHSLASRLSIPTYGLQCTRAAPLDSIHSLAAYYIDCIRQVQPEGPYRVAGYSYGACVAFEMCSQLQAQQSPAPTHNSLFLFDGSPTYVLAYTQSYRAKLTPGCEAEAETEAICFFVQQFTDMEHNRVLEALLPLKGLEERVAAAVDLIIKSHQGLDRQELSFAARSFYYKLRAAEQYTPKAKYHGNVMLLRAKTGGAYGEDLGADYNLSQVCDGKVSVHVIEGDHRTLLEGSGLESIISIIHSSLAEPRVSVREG
Myeloid diff MLP: myeloid differentiation induction; hit rate 1% among 360,000; calls only at 10 µM; ER-HoxA9 myeloid progenitors, lysozyme-GFP differentiation, flow cytometry; AID 624256;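 active = normalized GFP-positive differentiation at or above the plate's own cutoff, the solvent-only control mean plus 3 SD; inconclusive = no clear call, values can overlap the other calls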;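 also: cells exposed to compound for four days before flow analysis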
Rh123 counter: membrane potential counter-screen of mitochondrial pore inhibitors; shares compounds with MPTP inh; isolated mitochondria, Rhodamine 123 fluorescence; inhibition, % at 10 µM; hit rate 78% among 5,000; in the data active = inhibition above about 22%;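 also: 0% = DMSO vehicle and 100% = positive control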
MPTP swell DR: dose response confirmation of mitochondrial permeability transition pore inhibitors | shares compounds with MPTP inh | isolated mitochondria swelling, absorbance | IC50, µM | hit rate 58% among 780 | AID 651561; in the data active = IC50 below about 20 µM
MPTP counter DR: counter-screen for mitochondrial permeability transition pore inhibitors, dose response; shares compounds with MPTP inh; AID 651564; isolated mitochondria counterscreen, fluorescence read-out; hit rate 49% among 780; IC50, µM; in the data active = IC50 below about 80 µM
* marks the source's active call; other numbers are inactive results; i = inactive; ? = inconclusive; . = no result shown; + = active, no number.

SMILES	MPTP inh	rCAG RNA binder	NR3A LBD binder	FAS TE block	Myeloid diff MLP	Rh123 counter	others
COc1cc(CNCc2ccncc2)cc(Br)c1OCc1ccccc1F	94.1*	-3.4	-2.6	1.3	i	65.5*
COc1cccc(NC(=S)NC2CC(C)CC(C)(C)C2)c1 (stereo not drawn)	64.4*	2.0	.	16.4	i	93.1*
CC(=O)Nc1nc2ncccn2c1-c1ccc(C)cc1	.	-1.0	.	.	.	.
Cc1ccc(S(=O)(=O)NCCC(=O)Nc2ccc(Cl)c(Cl)c2)cc1	89.6*	3.5	10.0*	22.4	i	87.2*
COc1cccc(CCN2CCC(CNS(=O)(=O)c3cc(-c4cc(C)no4)ccc3C)CC2)c1	78.8*	-4.1	-3.3	0.6	?	8.6	MPTP swell DR=6.79*;MPTP counter DR=23.7*
Cc1cc2c(cc1S(=O)(=O)NCc1ccccc1)OCC(=O)N2	-1.3	1.1	1.1	-5.5	i	.
CN(c1ccccc1)S(=O)(=O)c1cccc(NC(=O)c2ccncc2)c1	96.3*	7.8	-2.3	-0.5	i	68.9*
COCC(=O)O[C@]1(CCN(C)CCCc2nc3ccccc3[nH]2)CCc2cc(F)ccc2[C@@H]1C(C)C	92.9*	0.7	-3.5	6.1	?	-12.8
CCN(c1ccccc1)S(=O)(=O)c1cc(NC(=O)Nc2ccccc2C#N)ccc1Cl	96.3*	3.9	4.2	16.3	i	94.9*
COc1ccc(C(=O)c2sc3nc(C)cc(-c4cccs4)c3c2N)cc1	4.6	-0.5	1.1	8.3	i	.
C=CCc1cccc(/C=N/NC(=O)C(C)Nc2cccc(C)c2)c1O (stereo not drawn)	73.0*	4.2	-12.8	26.6	i	61.2*
Cc1ccc2c(c1)N(CC(=O)N1CCCC1)C(=O)C(C)O2 (stereo not drawn)	0.5	-0.8	-0.9	-5.5	i	.
N=c1c2c(-c3ccccc3)c(-c3ccccc3)n(Cc3ccco3)c2ncn1CCO	80.7*	12.6	-2.1	-5.2	i	-2.9
Cc1ccc(-c2nnc(Nc3ccc4c(c3)OCO4)c3ccccc23)cc1S(N)(=O)=O	56.5*	4.4	-11.6	5.6	i	-6.9	MPTP swell DR=>100;MPTP counter DR=>80
O=C1N(c2ccccc2)CC2C(c3ccccc3)C(c3ccccc3)N3CCCC123 (stereo not drawn)	.	5.7	.	.	.	.
O=C(Nc1ccccc1)OCCN1C(=O)CCC12CCC(c1ccc(Cl)cc1)CC2 (stereo not drawn)	.	4.3	.	.	.	.
CC1=CC(C)(C)N=C(Nc2nc(C)c3cc(C)cc(C)c3n2)N1	94.6*	17.4	-7.5	-13.5	i	101.2*
CN(C)S(=O)(=O)Oc1ccsc1C(=O)Nc1ccccc1Cl	0.5	2.5	4.6	20.1	i	.
O=C(O)c1ccccc1Nc1ccc([N+](=O)[O-])cc1C(=O)O	0.2	0.2	2.0	-1.0	i	.
Cc1ccc(NC(=O)c2ccc(Cl)c(N3C(=O)C=CC3=O)c2)cc1	84.3*	16.8	-1.4	7.6	i	86.1*
OCc1ccccc1OCc1ccccc1	.	1.8	.	.	.	.
Cc1ccc(C2CC(c3ccccc3)=NN2c2ccc(S(N)(=O)=O)cc2)cc1 (stereo not drawn)	-1.0	9.4	.	23.4	i	.
O=C(Nc1cccc(C(F)(F)F)c1)c1sc(Cl)nc1C(F)(F)F	82.9*	0.2	-6.4	15.0	?	77.3*
O=[N+]([O-])c1ccc(/C=N/NC(=S)Nc2ccc(Cl)cc2Cl)s1	52.2*	12.8	10.7*	-40.1	i	60.6*
CCCCc1ccc(N/C(N)=N/c2nc(C)cc(C)n2)cc1	87.3*	18.2	-3.7	-50.2	i	89.3*
SMILES	MPTP inh	rCAG RNA binder	NR3A LBD binder	FAS TE block	Myeloid diff MLP	Rh123 counter	others
Cc1ccc(NC(=O)COc2ccc(N(C)C(=O)C(C)(C)C)cc2)cc1S(=O)(=O)N1CCCCC1	92.7*	1.8	-1.7	25.7	i	100.2*
NCC/C=C1/c2ccccc2CSc2ccccc21	87.5*	13.1	1.4	-22.3	i	-9.4	MPTP swell DR=6.79*;MPTP counter DR=>80
OCC1(Cc2ccc(Cl)cc2)CCN(CCCc2ccccc2)CC1	53.0*	-5.0	-0.2	-1.7	i	-10.5	MPTP swell DR=10*
CN1CCN(/N=C/c2ccc(Cl)c(Cl)c2)CC1	89.8*	-2.0	-2.1	-5.2	i	-4.0
Cc1cc(Nc2ccc([N+](=O)[O-])cc2)nc2ccccc12	75.7*	18.3	39.3*	-5.2	i	58.5*
COC(=O)[C@H](CC(C)C)N(Cc1cn(Cc2ccc(C)cc2)nn1)S(=O)(=O)c1ccc(F)cc1Br	.	0.2	.	.	.	.
Cc1nc2ccccc2n1Cc1ccc(Br)cc1	92.8*	-5.5	-2.1	4.2	i	96.1*
C#CCOCCOCCOCCNc1nc(N2CCN(C(=O)CCCCCCCCCCNC(=O)[C@@H](CCSC)n3cc(CCO)nn3)CC2)nc(N2CCN(C(=O)CCCCCCCCCCNC(=O)[C@H]([C@@H](C)CC)n3cc(CCCCN=C(N)N)nn3)CC2)n1	-11.8	.	7.4	-95.6	i	.
CC(=O)Nc1ccc(NC(=O)C2CCCN2/C=C/C(=O)C(F)(F)F)cc1 (stereo not drawn)	-0.8	1.0	0.9	-7.7	i	.
CC(C)CC1C(C#N)=C(N)SC(N)=C1C#N	62.2*	7.8	-3.1	-76.6	i	78.3*
O=C(Nc1ccc(F)cc1)C1C2CCC3C(CCC21)C3(Cl)Cl (stereo not drawn)	61.7*	-3.8	-8.6	1.1	i	73.6*
CCc1c(C)c(C#N)c2[nH]c3ccccc3n2c1=S	89.6*	18.6	10.9*	9.0	i	80.7*
O=C(Cn1nnc(-c2ccncc2)n1)Nc1ccc(Oc2ccccc2)cc1	.	6.5	.	.	.	.
CN(C)c1ccc(C(=O)c2ccc(O)cc2O)cc1	0.9	3.3	-19.1	-3.3	i	.
CCCN(CCC)S(=O)(=O)c1ccc(C(=O)Nc2nc(-c3ccccc3)c(C(=O)OCC)s2)cc1	80.2*	1.5	19.8*	26.5	i	5.1	MPTP swell DR=13.9*;MPTP counter DR=12.2*
COCCN(C(=O)COC(=O)CCc1nc2ccccc2s1)c1c(N)n(Cc2ccccc2)c(=O)[nH]c1=O	0.9	-6.3	-1.3	-4.7	i	.
CC1(C(=O)NS(=O)(=O)c2cccc(C#N)c2)CCN1C(=O)Cc1ccccc1 (stereo not drawn)	-0.6	1.4	.	-6.2	i	.
CCN(c1ccccc1)S(=O)(=O)c1cc(C(=O)Nc2ccc(F)c(F)c2)ccc1F	91.4*	4.2	10.5*	34.9	+	81.2*
Nc1ccc(S(=O)(=O)Nc2cnc3ccccc3n2)cc1	0.0	3.6	-2.5	-1.7	i	.
CCN1/C(=C/C=C/c2sc3ccccc3[n+]2CC)Sc2ccccc21	136.1*	.	-2.5	-16.9	i	83.7*
Oc1c(Cl)cc(Cl)cc1CNc1nc2ccccc2[nH]1	71.7*	9.1	10.3*	1.4	i	76.7*
FC(F)Oc1ccc(NC(=S)NNc2ccnc3cc(Cl)ccc23)cc1	101.0*	18.7	3.8	-16.3	i	65.0*
O=[N+]([O-])c1ccc2nc(/C=C/c3ccc(Cl)cc3)[nH]c2c1	90.0*	17.7	2.1	39.1	i	80.1*
COc1ccc(F)cc1COc1nc(C)nc2ccccc12	0.7	-3.6	-4.0	-4.3	i	.
Cc1cc(C)c(CN2CCN(C(=O)Cn3cnc4c(OCc5ccccc5)ncnc43)CC2)c(C)c1	67.1*	5.8	-0.1	19.3	i	84.2*
CC(C)=CCC[C@H](C)C[C@@H]1Cc2[nH]c(=S)[nH]c(=O)c2[C@@H](c2ccc(F)cc2)O1	0.1	25.0	.	14.6	i	.
